Assay outcomes as filed in PubChem BioAssay.
Hits are enriched below; roughly 4.8% of the tested compounds scored in any of these assays.
USP2a block: qHTS Assay for Inhibitors of Ubiquitin-specific Protease USP2a Using CHOP2 as the Reporter. Ubiquitin carboxyl-terminal hydrolase 2 (Homo sapiens), O75604. USP2 core, Ub-CHOP2 coupled fluorogenic reporter, 485/531. Potency, µM (doses to about 38.3 µM), without a hit: top-dose activity change, negative = inhibition, usual class: inhibitors. 330,000 tested, 0.01% active. AID 463254, 2010;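 further: potency means the concentration at half of the fitted maximal effect; plate controls were DMSO wells for no effect and full inhibition by NEM control for full effect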
Target sequence (O75604 whole entry, looked up): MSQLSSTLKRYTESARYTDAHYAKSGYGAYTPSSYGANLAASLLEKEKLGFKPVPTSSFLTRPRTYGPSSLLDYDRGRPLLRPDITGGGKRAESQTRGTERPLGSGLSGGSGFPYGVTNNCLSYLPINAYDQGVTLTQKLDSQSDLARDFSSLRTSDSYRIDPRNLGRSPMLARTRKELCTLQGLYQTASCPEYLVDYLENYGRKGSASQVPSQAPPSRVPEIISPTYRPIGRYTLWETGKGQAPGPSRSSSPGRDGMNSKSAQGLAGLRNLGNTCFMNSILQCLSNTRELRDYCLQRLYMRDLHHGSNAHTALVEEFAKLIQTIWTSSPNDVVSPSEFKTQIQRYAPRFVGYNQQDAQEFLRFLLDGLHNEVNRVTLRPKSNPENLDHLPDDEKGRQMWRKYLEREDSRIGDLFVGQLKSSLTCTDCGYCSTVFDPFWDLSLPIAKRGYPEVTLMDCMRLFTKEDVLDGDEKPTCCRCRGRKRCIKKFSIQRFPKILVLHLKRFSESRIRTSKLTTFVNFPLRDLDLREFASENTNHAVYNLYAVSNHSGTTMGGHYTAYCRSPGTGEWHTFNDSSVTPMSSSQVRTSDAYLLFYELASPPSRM
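Deubiquitinase activity read as fluorescence (485/531 nm) after Ub-CHOP2 cleavage activates the enterokinase reporter on its substrate; USP2 core 10nM, Ub-CHOP2 and substrate 25nM each, 30min compound preincubation then 60min RT; data normalized to NEM, curves fitted.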
ATXN viability: Viability Counterscreen for Primary qHTS for Inhibitors of ATXN expression; S2 cells (HEK-293 line with an ATXN2-luciferase reporter) viability, CellTiter-Fluor protease fluorescence, 24 h; Potency, µM (series often up to 56.7 µM), usual class: cytotoxic; 400,000 tested, 0.49% active; AID 651635, 2014; further: potency means the concentration at half of the fitted maximal effect; nearly all actives have a fitted effect of over 40% in size
USP1 inh: Inhibitors of USP1/UAF1: Primary Screen; Potency, µM (top dose mostly 57.1 µM), inactives show at the top dose activity change, negative = inhibition, hits mostly inhibitors; 390,000 tested, 0.23% active; recombinant USP1/UAF1, Ub-Rhodamine cleavage fluorescence; further: potency means the concentration at half of the fitted maximal effect; on the % scale 0 is the no-effect control and ±100 the full control effect; nearly all actives have a fitted effect of over 60% in size
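In this screen, compounds sit with the deubiquitinase complex (1nM) for 15 min at room temperature before Ub-Rho is added at 150nM final. Fluorescence rise is then followed for 6 reads every 60 seconds.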
IL1B secr inh: qHTS for Inhibitors of Inflammasome Signaling: IL-1-beta AlphaLISA Primary Screen. activity change, % at 57.5 µM. 360,000 tested, 4.7% active. AID 743279, 2014. THP-1 LPS/ATP IL-1B secretion, AlphaLISA, 16 h; stronger effect = lower value; in the data active means activity change below about -50%; inconclusive means mostly about -30% to -49%; further: on the % scale 0 is the no-effect control and ±100 the full control effect
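Secreted IL-1B measured by AlphaLISA bead assay after 16 h compound exposure of THP-1 cells; compounds (final up to 57.5 uM) added 1 h before LPS (250 ng/mL) and ATP (1.25 mM) stimulation; lower signal means less secretion.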
ATXN2 expr inh: Primary qHTS for Inhibitors of ATXN expression. AID 1745845, 2022. HEK-293 ATXN2-luciferase reporter, luminescence, 24 h. Potency, µM (highest dose often 57 µM), for the others: at the top dose activity change, negative = inhibition, hits mostly inhibitors. 360,000 tested, 0.72% active; further: potency means the concentration at half of the fitted maximal effect; on the % scale 0 is the no-effect control and ±100 the full control effect; nearly all actives have a fitted effect of over 55% in size
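ATXN2-luciferase reporter cells (luciferase flanked by upstream and downstream ATXN2 gene portions) were treated 24 h at 37 °C with compounds at up to 57 uM. SteadyGlo luminescence gave expression; GF-AFC fluorescence gave viability.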
An asterisk follows results filed as active; i = inactive; ? = inconclusive; nt = not tested or not shown; ! = a repeat was not active; [ ] = dose if it differs, or a comment. Unless noted, the call rests on the fitted dose curve; in most records, active means well fitted curve in the direction sought with a large enough effect; inconclusive means small, poorly fitted or top-dose-only effect, or another doubt; inactive means no such curve, though single readings can be large; an effect the other way counts as inactive or inconclusive.

SMILES	USP2a block	ATXN viability	USP1 inh	IL1B secr inh	ATXN2 expr inh
c1ccc(-c2nnc(OCc3cccnc3)c3ccccc23)cc1	1%	?	?	-28	-35%[11.3 µM]
Cc1cc(/C=C(/C#N)c2cccc(F)c2)c(C)n1-c1cccnc1	2%	i	-30%	-89*	7%
COc1cc(C2Nc3cccc4cccc(c34)N2)cc(OC)c1OC(C)=O	3%	?	?	-20	-10%
O=c1oc2cc(Oc3c([N+](=O)[O-])cc(C(F)(F)F)cc3[N+](=O)[O-])ccc2c2c1CCCC2	2%	?	?	-82*	?
CC(C)(C)c1ccc(C(=O)N2CCC(=O)N(C(CO)Cc3ccccc3)CC2)cc1 (centres undefined)	-2%	i	-27%	23	-2%
CCN(CC)CCOC(=O)c1ccc(NC(=O)CCn2c(=O)oc3ccccc32)cc1	nt	i	-19%	nt	7%
CN(C)CCCN(C(=O)CCSc1ccccc1)c1nc2cc3c(cc2s1)OCO3	1%	?	-5%	-104*	?
COc1ccc(CN(CC(=O)NC2CCCC2)C(=O)c2ccc(-c3ccccc3)[nH]2)cc1	0%	i	-21%	-68*	-17%
CC(C)N(Cc1cn[nH]c1-c1ccc(-c2ccccc2)cc1)Cc1nccn1C	3%	?	-28%	-74*	?
Cn1c(=O)c([N+](=O)[O-])c(Cl)c2ccccc21	0%	nt	-10%	-101*	?
CCO[C@H]1OC(C(=O)N2CCN(Cc3ccccc3)CC2)=C[C@@H](C2CCCCC2)[C@@H]1CCCO	-2%	?	-12%	-60*	?
O=c1cc(SCc2ccccc2)nc[nH]1	nt	i	-3%	-80*	6%
O=C(N[C@H]1CC[C@H](CCNC(=O)C2CC2)O[C@@H]1CO)c1ccccn1	nt	nt	nt	16	nt
Cc1cccc(NC(=O)C2CCN(C(=O)NCc3ccccc3)CC2)c1C	1%	i	-11%	14	-6%
Cc1ccc(Nc2nc(N)c([N+](=O)[O-])c(NCc3ccco3)n2)cc1C	0%	?	-11%	-71*	-8%
COc1ccc(Br)cc1CN1CCCC(C(=O)N2CCCCC2)C1 (centres undefined)	1%	i	-11%	-3	-24%
O=c1c2sc3nc(N4CCOCC4)c4c(c3c2ncn1-c1ccccc1)CCCC4	-5%	i	-16%	-60*	-8%
CCN(c1ccccc1)S(=O)(=O)c1cccc(C(=O)N(C)CC(=O)Nc2ccc(F)c(F)c2F)c1	nt	i	-26%	?	-14%
CC1CCN(CC(=O)Nc2cccc(C(=O)Nc3cccc(C(F)(F)F)c3)c2)CC1	2%	?	-25%	-75*	?
CC1CCN(C2=NC(=O)/C(=C/c3cccc(O)c3)S2)CC1	2%	i	-16%	-75*	25%
CC(NC(=O)CN(C)CC(=O)Nc1ccc(Cl)c(C(F)(F)F)c1)c1ccccc1 (centres undefined)	4%	?	-19%	-16	-18%
O=C(CSc1nn(-c2ccc(Cl)cc2)c(=S)s1)N1CCN(C(=O)c2ccco2)CC1	-18%	i	-2%	-1	5%
O=C(NCC12CC3CC(CC(C3)C1)C2)c1cc2n(n1)C(C(F)(F)F)CC(c1ccco1)N2 (centres undefined)	0%	i	-11%	-87*	4%
COc1ccc(-c2nnn3c2nc(NCCc2ccc(OC)c(OC)c2)c2ccccc23)cc1	nt	i	-27%	nt	0%
C[C@H](CO)N1C[C@H](C)[C@@H](CN(C)C(=O)Nc2ccc(F)cc2)Oc2cc(Br)ccc2S1(=O)=O	nt	i	-4%	-2	-10%
SMILES	USP2a block	ATXN viability	USP1 inh	IL1B secr inh	ATXN2 expr inh
CN(C(=O)COC(=O)CNC(=O)CNC(=O)c1ccc(Cl)cc1Cl)c1ccccc1	4%	i	-17%	-143*	9%
CCSc1nsc(NC(=O)Nc2cccc(F)c2)n1	-3%	?	-13%	-95*	?
N=C1/C(=C\c2coc3ccccc3c2=O)C(=O)N=C2SC(c3ccncc3)=NN12	21%	?	28µM*	-11	-14%
Cc1cccc(N=C2Sc3nc4c(C)c(C)ccc4cc3CN2CCN2CCOCC2)c1	-3%	i	-25%	-59*	-18%
Cc1ccc2nc(SC(C)C(=O)NC3CCCC3)[nH]c2c1 (centres undefined)	-2%	i	-12%	22	-14%
O=C(NCc1nnc(SCC(=O)N2CCCCCC2)o1)c1ccco1	1%	i	-13%	13	-5%
CCc1ccccc1NC(=O)C1=CC(c2ccc(OC)c(OC)c2)=NS(=O)(=O)N1C	0%	i	-19%	9	-23%
CCOC(=O)CSc1nc2c(sc(=S)n2-c2ccccc2OC)c(=O)n1-c1ccccc1OC	-8%	i	-19%	-64*	2%
NC(=O)C1CCN(C(=O)COCc2cc(-c3ccc4c(c3)OCO4)on2)CC1	0%	i	-13%	-3	13%
CCCCCC(=O)N1C[C@@H](n2cc(-c3ccc(F)cc3)nn2)[C@H](O)C[C@@H]1c1ccc(C)cc1	nt	16µM*	-13%	-20	?
CSCCC(C(=O)Nc1c(C)cccc1C)n1c(COc2ccc(C)cc2)nc2ccccc21 (centres undefined)	nt	nt	nt	-58*	nt
O=C(/C(=C/O)N=Nc1cccc(C(F)(F)F)c1)c1ccccc1	-1%	i	-23%	-95*	?
NS(=O)(=O)c1ccc(N2N=C(c3ccccc3)CC2c2ccccc2)cc1 (centres undefined)	-2%	i	-13%	-52*	-25%
C[N+]1(C)CCN(CC(O)(c2ccccc2)C2CCCCC2)CC1 (centres undefined)	nt	i	nt	nt	nt
CC(C)(C)c1ccc(C(=O)N2CCCCC2CCN2CCCCC2)cc1 (centres undefined)	nt	nt	6%	nt	nt
Cc1ccccc1Oc1cc(NC(=O)CCCn2nc(C)c([N+](=O)[O-])c2C)cc([N+](=O)[O-])c1	-2%	i	-5%	-56*	?
Cc1c(N/N=C(\C#N)C(=O)c2ccccc2)c(=O)n(-c2ccccc2)n1C	2%	?	-19%	106	14µM*
CCN(CC)CCOC(=O)c1ccc(Nc2c3c(nc4ccccc24)CCC3)cc1	nt	20µM*	-8%	nt	?
COc1cccc(-c2noc(-c3ccc(Cl)nc3)n2)c1	2%	i	-25%	-75*	34%
Cc1ccc(Nc2nc(N)c3ccccc3n2)cc1C	-1%	i	-16%	-97*	nt
COc1cccc(CNc2nc(NCC3CC3)nc3ccsc23)c1OC	nt	16µM*	nt	-101*	0%
CCCCN(CCN(CCCC)C(=O)N1CCOCC1)C(=O)N1CCOCC1	nt	i	nt	nt	-14%
CCOC(=O)c1ccc2c(c1)n(CCO)c(C)[n+]2CC	3%	i	-4%	5	-1%
COc1ccc(-c2ccc(C(=O)N(C)Cc3csc(C)n3)c(N3CCC(N4CCc5ccccc5C4)CC3)n2)cc1	nt	i	nt	nt	nt
